Data from PubChem BioAssay (NCI).
This is part of a sample that, as a whole, favours compounds with a hit. Of some 83,000 tested, about 20% had one in any assay.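 Assay: single dose, 48 h. Readout: percent growth (0 = no net growth; negative = cell death). Active: <10.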 Values without a mark were called inactive. Activity calls are given as the source filed them.

Key:
Assay in all cases: NCI-60 one-dose screen, 48 h (100 = growth as untreated, 0 = no growth, -100 = all killed)
Settings in all cases: 10 µM unless noted
SR leukemia = system: SR leukemia
RPMI-8226 leukemia = system: RPMI-8226 leukemia
OVCAR-8 ovarian = system: OVCAR-8 ovarian
OVCAR-5 ovarian = system: OVCAR-5 ovarian
OVCAR-4 ovarian = system: OVCAR-4 ovarian
SK-OV-3 ovarian = system: SK-OV-3 ovarian
IGROV1 ovarian = system: IGROV1 ovarian
OVCAR-3 ovarian = system: OVCAR-3 ovarian
HS 578T breast = system: HS 578T breast
NCI/ADR-RES ovarian = system: NCI/ADR-RES ovarian
T-47D breast = system: T-47D breast
BT-549 breast = system: BT-549 breast
MDA-MB-435 melanoma = system: MDA-MB-435 melanoma
SW-620 colon = system: SW-620 colon
MCF7 breast = system: MCF7 breast
HCT-116 colon = system: HCT-116 colon
HCC-2998 colon = system: HCC-2998 colon
KM12 colon = system: KM12 colon

| Compound | growth (SR leukemia) | growth (RPMI-8226 leukemia) | growth (OVCAR-8 ovarian) | growth (OVCAR-5 ovarian) | growth (OVCAR-4 ovarian) | growth (SK-OV-3 ovarian) | growth (IGROV1 ovarian) | growth (OVCAR-3 ovarian) | growth (HS 578T breast) | growth (NCI/ADR-RES ovarian) | growth (T-47D breast) | growth (BT-549 breast) | growth (MDA-MB-435 melanoma) | growth (SW-620 colon) | growth (MCF7 breast) | growth (HCT-116 colon) | growth (HCC-2998 colon) | growth (KM12 colon) |
| --- | --- | --- | --- | --- | --- | --- | --- | --- | --- | --- | --- | --- | --- | --- | --- | --- | --- | --- |
| O=Cc1ccc([N+](=O)[O-])s1 | 63.2% | 94.6% | 87.1% | 93.7% | 98.3% | 109% | 79.8% | 105% | 113% | 95.2% | 82.8% | 102% | 110% | 62.5% | 47% | 46.4% | 100% | 102% |
| CC(C)CCNC(=O)Cn1cccc(NC(=O)OCc2ccccc2)c1=O | 107% | 92.6% | 104% | 127% | 98.7% | 101% | 112% | 107% | 103% | 93.9% | 104% | 110% | 115% | 108% | 95.1% | 110% | 103% | 107% |
| O=C(CSc1nc2sc3c(c2c(=O)n1-c1ccccc1)CCCCC3)N/N=C/c1ccc(F)cc1 | 11.3% | 66% | -17.9% (active) | 41.8% | -47.4% (active) | 73.4% | 62.1% | -33.8% (active) | -13.9% (active) | 22.9% | 16.9% | 48.4% | 70% | 53% | 26.8% | -26.2% (active) | 106% | 42.6% |
| O=C1Nc2ccc(Br)cc2/C1=N/c1n[nH]c(=S)s1 | 83.5% | 103% | 95% | 110% | 108% | 93.2% | 105% | 104% | 93.9% | 95.7% | 94.6% | 121% | 101% | 97.1% | 91.7% | 103% | 97.5% | 95.5% |
| N=C(N)c1ccc(-c2ccc(-c3ccc(Cl)cc3)s2)nc1 | 1.7% (active) | -24.6% (active) | -31% (active) | -28% (active) | 18.1% | 86.7% | -79.2% (active) | -93% (active) | 67.5% | 67.4% | 56.4% | 98% | -15% (active) | -83.5% (active) | -73.3% (active) | -82.3% (active) | -78.2% (active) | -74.8% (active) |
| Cn1cc(-c2nonc2-c2c[nH]c3ccc(Br)cc23)c2cc(Br)ccc21 | 20.5% | 41.3% | 34% | 37.6% | -2.18% (active) | 53.7% | 59% | 33.6% | 31.6% | 36.6% | 24.4% | 76.8% | 40.3% | 55.9% | 26.1% | 22.7% | 39.8% | 22.8% |
| CN1CCN(c2ccc(C(=O)Nc3cccc(C#Cc4cccc5[nH]nc(N)c45)c3)cc2C(F)(F)F)CC1 | -17.7% (active) | -13.7% (active) | -14.5% (active) | -43.1% (active) | -0.309% (active) | -42.6% (active) | -56.5% (active) | -17.9% (active) | -26% (active) | -24.7% (active) | -48.3% (active) | 71.4% | -88.8% (active) | -73.5% (active) | -71.6% (active) | -83.4% (active) | -75.1% (active) | -57% (active) |
| COc1ccc2c(O)c(/C=C3\N=Nc4ccccc43)oc2c1C[C@@H]1CCNC[C@H]1F | -38.5% (active) | 91.9% | 0.196% (active) | 67.8% | 64.9% | 90.5% | 76.4% | 94% | 60.3% | 72.1% | 94.3% | 73.8% | 68.3% | 6.01% (active) | 18.3% | -68.2% (active) | 78% | 10.9% |
| CC1=Nc2cnc(Nc3ccc(OCCN4CCCCC4)cc3)nc2Nc2ccccc21 | 33.7% | 62.7% | 72.9% | 70.7% | 53% | 34.8% | 14.7% | 68.9% | 33.6% | 69.8% | 66.4% | 78.6% | 56.3% | 62.3% | 67.6% | 64.1% | 67% | 12.8% |
| COc1cc2c(c(OC)c1OC)-c1ccc(OC)c(=O)cc1[C@@H](NC(=O)CCl)CC2 | 36.3% | 20.3% | 8.53% (active) | 22.4% | 42.7% | 15.5% | 14.1% | 8.93% (active) | 63.4% | -39.4% (active) | 73.7% | -48.8% (active) | 8% (active) | 21.3% | 18.1% | -39.3% (active) | 5.69% (active) | -10.3% (active) |
| CC(=O)OCc1nc(C#N)c(N(C)C)o1 | 92.2% | 99.6% | 94.1% | 86.9% | 100% | 90.1% | 95% | 99.1% | 99.4% | 103% | 83.9% | 91.2% | 100% | 101% | 92.9% | 93.4% | 97% | 110% |
| CC1(C)CCC(S(=O)(=O)c2ccc3c(c2)/C(=N\O)c2cc(S(=O)(=O)N4CCC(O)(c5cccc(C(F)(F)F)c5)CC4)ccc2-3)CC1 | -54% (active) | -52.5% (active) | -73% (active) | -80.3% (active) | -92.6% (active) | -99.6% (active) | -32.1% (active) | -98.3% (active) | -56.4% (active) | 61% | -83.4% (active) | -80.8% (active) | -93.5% (active) | -92.9% (active) | -70.9% (active) | -87.7% (active) | -82.9% (active) | -86.7% (active) |
| CCNc1cc(-c2cccc(OC(F)(F)F)c2)nc2ccc(N3CCCC3)cc12 | 6.47% (active) | -2.09% (active) | 5.54% (active) | 27.9% | 14.5% | 17.7% | 27.1% | -18% (active) | 70.5% | 0.328% (active) | -24.6% (active) | 75.2% | 2.21% (active) | 4.43% (active) | 3.29% (active) | -15.9% (active) | 6.29% (active) | 4.19% (active) |
| Cn1c(=O)c2[nH]c(N/N=C/c3ccccc3Br)nc2n(C)c1=O | 89.7% | 105% | 112% | 89.5% | 117% | 117% | 101% | 119% | 161% | 104% | 108% | 99% | 113% | 109% | 91.4% | 103% | 118% | 98.6% |
| COc1ccc(/C=C2\COc3ccc(O)cc3C2=O)c(OC)c1OC | 16.5% | 8.76% (active) | 67% | 95.8% | 79.3% | 112% | 91.3% | 57.2% | 78% | 55.1% | 64.7% | 72.3% | 24.9% | 38.9% | 24.5% | 70.8% | 86.4% | 44.3% |
| COc1ccc(-c2nc3c(c(-c4ccccc4)nn3-c3ccccc3)c(-c3ccc(N4CCOCC4)cc3)c2C#N)cc1 | 110% | 89.8% | 105% | 102% | 106% | 119% | 109% | 115% | 106% | 111% | 94.3% | 95.3% | 99.2% | 90.4% | 84.6% | 96% | 108% | 104% |
